{
  "source": "PubChem BioAssay AID1053125",
  "about": "(Broad Institute, 2014)",
  "note": "Results with a measured potency or affinity are listed apart. A number with no mark means an inactive call.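 Rule for the calls: active = viability loss whose fitted half-maximal concentration is at most twice the top valid tested dose; inconclusive = flat curve with 30 to 70% loss, or poor fit; inactive = the rest.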",
  "data": [
    {"assay": "HepG2 cell cytotoxicity, dose response, cytotoxicity control, ATP luminescence, cherry-pick, set 6 (AID 1053125)", "settings": "HepG2 viability, ATP luminescence (CellTiter-Glo), 72 h; series mostly up to 26 µM; activity change, negative = cytotoxicity: at the top concentration", "units": {"activity change, negative = cytotoxicity": "%"}, "values": [
      {"smiles": "Cc1cccn2c(=O)c(/C=C(\\C#N)C(N)=O)c(Oc3ccccc3)nc12", "activity change, negative = cytotoxicity": -7.13},
      {"smiles": "CCOc1ccc(C(=O)c2cc3ccc(O)cc3oc2=O)cc1", "activity change, negative = cytotoxicity": 7.1},
      {"smiles": "CCOCCCNc1nc2nc3ccc(C)cn3c(=O)c2cc1C(=O)NCC1CCCO1", "note": "(centres undefined)", "activity change, negative = cytotoxicity": -3.61},
      {"smiles": "COCCn1c(=N)c(S(=O)(=O)c2ccc(F)cc2)cc2c(=O)n3ccccc3nc21", "activity change, negative = cytotoxicity": -0.298},
      {"smiles": "O=C(O)[C@@H]1CCCN1S(=O)(=O)c1cccc(S(=O)(=O)N2CCC[C@H]2C(=O)O)c1", "activity change, negative = cytotoxicity": 1.12},
      {"smiles": "O=C(Nc1ccc(-c2ccco2)cc1)C1CCCN(Cc2ccco2)C1", "note": "(centres undefined)", "activity change, negative = cytotoxicity": -14.2},
      {"smiles": "CCCOc1ccccc1/C=C1\\SC(N)=NC1=O", "activity change, negative = cytotoxicity": -8.75},
      {"smiles": "Cc1ccc2nc3c(cc(C(N)=S)c(=N)n3CCCOC(C)C)c(=O)n2c1", "activity change, negative = cytotoxicity": -1.02},
      {"smiles": "O=C(O)c1cccc(Nc2nc(-c3cc4ccccc4oc3=O)cs2)c1", "activity change, negative = cytotoxicity": 1.67},
      {"smiles": "CCCN1CCN(C(=O)c2ccc(CS(=O)c3ccc(Br)cc3)o2)CC1", "note": "(centres undefined)", "activity change, negative = cytotoxicity": 4.12},
      {"smiles": "Nn1c(SCC(=O)N2CCCC2)nnc1-c1cccs1", "activity change, negative = cytotoxicity": -0.141},
      {"smiles": "COc1ccccc1N1CCN(C2CCC(C)CC2)CC1", "note": "(centres undefined)", "activity change, negative = cytotoxicity": -3.96},
      {"smiles": "Cc1ccc(C(=O)OCC(=O)Nc2c(C)nn(-c3ccccc3)c2C)c(O)c1", "activity change, negative = cytotoxicity": 9.12},
      {"smiles": "CCCCN(CCCC)CC(O)Cn1c2ccccc2c(=O)c2ccccc21", "note": "(centres undefined)", "activity change, negative = cytotoxicity": -21.4},
      {"smiles": "N#Cc1ccc(OCC(=O)OCC(=O)N2CCc3ccccc32)cc1", "activity change, negative = cytotoxicity": -1.16},
      {"smiles": "CC(=O)c1cccc(-c2ccnc3c2CC(C(=O)NCc2ccc(F)c(F)c2)O3)c1", "note": "(centres undefined)", "activity change, negative = cytotoxicity": 2.47},
      {"smiles": "COc1cccc2c(=O)c3c(cnn3C)n(C)c12", "activity change, negative = cytotoxicity": -1.18},
      {"smiles": "COCCCn1c(=N)c(C(=O)NC2CCCCC2)cc2c(=O)n3ccccc3nc21", "activity change, negative = cytotoxicity": -7.84},
      {"smiles": "COc1cc(C(=O)NCCCNc2nc3c(C)cc(C)cc3cc2C#N)cc(OC)c1OC", "activity change, negative = cytotoxicity": -12},
      {"smiles": "O=C(Cn1ccc([N+](=O)[O-])n1)N1CCCCCC1", "activity change, negative = cytotoxicity": -2.07},
      {"smiles": "CCc1nc(SCC(=O)c2ccccc2)c2ccccc2n1", "activity change, negative = cytotoxicity": -8.96},
      {"smiles": "Cc1cc2c(C)cc(=O)oc2c2c1NCCC2", "activity change, negative = cytotoxicity": -2.33},
      {"smiles": "CCc1cccc(C)c1NC(=S)NCc1ccc2c(c1)cc(C)n2C", "activity change, negative = cytotoxicity": 9.93},
      {"smiles": "O=c1[nH]c(=O)c2nc(-c3ccc(Cl)cc3)cnc2[nH]1", "activity change, negative = cytotoxicity": -2.93},
      {"smiles": "CCOC(=O)c1c(C)n(C)c2ccc(OCC(O)CN3CCC(C)CC3)cc12", "note": "(centres undefined)", "activity change, negative = cytotoxicity": -5.75},
      {"smiles": "Cn1c(=N)c(S(=O)(=O)c2ccccc2)cc2c(=O)n3ccccc3nc21", "activity change, negative = cytotoxicity": -17},
      {"smiles": "N#Cc1c(NCCCO)nc(NCc2ccccc2)c2c1CCN(Cc1ccccc1)C2", "activity change, negative = cytotoxicity": -14.7},
      {"smiles": "CN1c2ccc(Cl)cc2C(=O)NC1C1CC=CCC1", "note": "(centres undefined)", "activity change, negative = cytotoxicity": -1.75},
      {"smiles": "COC(=O)C1=CN(C)C=C(C(=O)OC)C1c1ccccc1Cl", "activity change, negative = cytotoxicity": -5.6},
      {"smiles": "CN(C)C(=O)CSc1nc2ccc(C(=O)c3ccccc3)cc2[nH]1", "activity change, negative = cytotoxicity": -13.4},
      {"smiles": "Clc1ccccc1C1=CC(c2ccco2)n2ncnc2N1", "note": "(centres undefined)", "activity change, negative = cytotoxicity": -9.12},
      {"smiles": "C=CCn1c(=N)c(C#N)cc2c(=O)n3ccccc3nc21", "activity change, negative = cytotoxicity": -4.55},
      {"smiles": "CCOC(=O)c1cc2c(=O)n3ccccc3nc2n(Cc2ccc(Cl)cc2)c1=N", "activity change, negative = cytotoxicity": -10.4},
      {"smiles": "O=C(c1ccc(F)cc1)C1CCN(C(=O)Nc2ccccc2Cl)CC1", "activity change, negative = cytotoxicity": -1.49}
    ]}
  ]
}
